Assay results from PubChem BioAssay (Tox21).
Records with an inconclusive call do not appear. The source made the active and inactive calls. Unless noted, calls come from the whole dose curve.

Assays:
[1] = Nuclear factor erythroid 2-related factor 2/antioxidant responsive element (Nrf2/ARE) small molecule agonists: qHTS cell viability counter screen in human keratinocytes (AID 1919968; active = well fitted curve in the direction sought with a large enough effect in the repeat runs; an effect the other way counts as inactive or inconclusive; note: nearly all actives have a fitted effect of over 55% in size)
Summary of the method: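 Cells of the KeratinoSens line were plated at 1,500 per well and left for 5 h before compound transfer from DMSO stocks. After a 23 h incubation (37 C, 5% CO2), CellTiter-Fluor was added. Signal was taken as fluorescence intensity 1 h later.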

[2] = molecular target: Gonadotropin-releasing hormone receptor (Homo sapiens) (UniProt P30968); test: Human gonadotropin-releasing hormone receptor (GnRHR) small molecule agonists, calcium flux assay in GnRHR-HEK293 cells (AID 1920063); note: nearly all actives have a fitted effect of over 35% in size
Chain of Gonadotropin-releasing hormone receptor (Homo sapiens) (P30968 whole entry, looked up): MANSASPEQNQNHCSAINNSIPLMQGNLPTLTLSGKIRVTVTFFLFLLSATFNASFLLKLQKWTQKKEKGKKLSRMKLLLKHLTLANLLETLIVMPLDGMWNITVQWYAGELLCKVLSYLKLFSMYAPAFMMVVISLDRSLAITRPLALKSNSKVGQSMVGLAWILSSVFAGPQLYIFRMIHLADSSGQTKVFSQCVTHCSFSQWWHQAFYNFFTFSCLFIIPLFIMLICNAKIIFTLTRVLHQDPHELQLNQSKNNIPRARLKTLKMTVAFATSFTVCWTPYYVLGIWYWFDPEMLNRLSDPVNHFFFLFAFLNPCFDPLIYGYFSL
Summary of the method: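 Compounds dissolved in DMSO are pin-transferred onto dye-loaded GnRHR-HEK293 cells, which were seeded 18 h before at 37 C/5% CO2. Calcium signal is read as fluorescence intensity at 1 s intervals for 3 min.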

[3] = molecular target: KiSS-1 receptor (Homo sapiens) (UniProt Q969F8); test: Human kisspeptin (KISS1R) small molecule agonists, calcium flux assay in KISS1R-HEK293 cells (AID 1920064; active = well fitted curve in the direction sought with a large enough effect in the repeat runs; an effect the other way counts as inactive or inconclusive)
Chain of KiSS-1 receptor (Homo sapiens) (Q969F8 whole entry, looked up): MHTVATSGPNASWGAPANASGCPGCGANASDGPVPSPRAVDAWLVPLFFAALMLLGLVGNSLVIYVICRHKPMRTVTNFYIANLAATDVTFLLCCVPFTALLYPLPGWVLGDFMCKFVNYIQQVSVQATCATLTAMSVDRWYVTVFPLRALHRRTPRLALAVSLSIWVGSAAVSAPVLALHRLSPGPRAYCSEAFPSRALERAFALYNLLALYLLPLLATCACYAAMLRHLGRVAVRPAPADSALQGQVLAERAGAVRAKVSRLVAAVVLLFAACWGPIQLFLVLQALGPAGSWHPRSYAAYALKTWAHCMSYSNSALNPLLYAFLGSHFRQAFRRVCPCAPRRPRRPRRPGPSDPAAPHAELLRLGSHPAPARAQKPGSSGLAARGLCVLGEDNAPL
Summary of the method: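 Cell line: HEK293, stable human KISS1R. Dye loading 1 h at 37 C after 18 h culture. Read: kinetic fluorescence, 480/540 nm, 3 min at 1 s intervals.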

[4] = G protein-coupled receptor (GPCR) small molecule agonists, calcium flux assay: HEK293 wild type cell line counter screen (AID 1920065)
Summary of the method: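 Tox21 10K compounds, 15 concentrations each in triplicate, pin-transferred in DMSO onto dye-loaded cells; kinetic read at 480/540 nm for 3 min, 1 s intervals.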

[5] = p53 small molecule agonists, cell-based qHTS assay with human liver microsomes (AID 1963577)
Summary of the method: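 p53RE-bla cells, 4,000/well, compound added after 5 h, with human liver microsomes 0.5 mg/mL and NADPH 0.5 mg/mL final; 16 h at 37 C, then LiveBLAzer 2 h RT, fluorescence.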

[6] = p53 small molecule agonists, cell-based qHTS assay with human liver microsomes: qHTS cell viability counter screen (AID 1963579); note: nearly all actives have a fitted effect of over 45% in size
Summary of the method: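 p53RE-bla cells, 4,000/well, dosed 5 hours after plating, with human liver microsomes (0.5 mg/mL final) plus NADPH (0.5 mg/mL final), 16 hours at 37 C. Viability read as CellTiter-Glo luminescence after 30 min at room temperature.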

[7] = p53 small molecule agonists, cell-based qHTS assay with rat liver microsomes: qHTS cell viability counter screen (AID 1963580); note: nearly all actives have a fitted effect of over 45% in size
Summary of the method: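 Counter screen for cytotoxicity under metabolic activation: rat liver microsomes and NADPH, 0.5 mg/mL final each, added with compounds to p53RE-bla HCT-116 cells; 16 h at 37 C, then ATP luminescence read.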

[8] = p53 small molecule agonists, cell-based qHTS assay: qHTS cell viability counter screen (AID 1963581); note: nearly all actives have a fitted effect of over 45% in size
Summary of the method: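 ATP content measured by luminescence in HCT-116 p53RE-bla cells treated 16 h at 37 C, same wells as the reporter screen.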

[9] = p53 small molecule agonists, cell-based qHTS assay (AID 1963582; active = well fitted activation curve with a large enough effect in the signal ratio in the repeat runs, not every such curve was filed as active; the % refers to the signal ratio)
Summary of the method: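 16 h compound exposure (37 C) of p53 response element–bla cells, preceded by 5 h recovery at 37 C/5% CO2; read-out via LiveBLAzer B/G FRET substrate, 2 h RT, fluorescence intensity.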

[10] = molecular target: 5-hydroxytryptamine receptor 2A (Homo sapiens) (UniProt P28223); test: 5-hydroxytryptamine receptor 2A (HTR2A) small molecule antagonists, cell-based qHTS assay (AID 1963586); note: nearly all actives have a fitted effect of over 45% in size
Chain of 5-hydroxytryptamine receptor 2A (Homo sapiens) (P28223 whole entry, looked up): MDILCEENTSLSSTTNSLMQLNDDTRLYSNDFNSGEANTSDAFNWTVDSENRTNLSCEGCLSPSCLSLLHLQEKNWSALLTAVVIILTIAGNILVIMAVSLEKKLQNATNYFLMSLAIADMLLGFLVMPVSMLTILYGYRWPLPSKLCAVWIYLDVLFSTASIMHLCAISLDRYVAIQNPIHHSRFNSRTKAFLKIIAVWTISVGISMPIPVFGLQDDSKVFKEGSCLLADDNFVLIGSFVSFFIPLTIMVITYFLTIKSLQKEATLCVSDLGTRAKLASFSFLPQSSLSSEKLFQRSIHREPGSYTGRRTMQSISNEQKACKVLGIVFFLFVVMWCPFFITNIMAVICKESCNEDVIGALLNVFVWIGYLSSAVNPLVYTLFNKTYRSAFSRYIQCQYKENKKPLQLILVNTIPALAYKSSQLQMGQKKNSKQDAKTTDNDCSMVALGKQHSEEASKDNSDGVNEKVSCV
Summary of the method: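 CHO cells stably expressing human HTR2A were plated for 18 h at 37 C, then loaded with calcium dye for 1 h. Compounds were preincubated 5 min at room temperature before DOI (4 nM solution) was added. Kinetic fluorescence was read for 3 min.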

[11] = molecular target: 5-hydroxytryptamine receptor 2A (Homo sapiens) (UniProt P28223); test: 5-hydroxytryptamine receptor 2A (HTR2A) small molecule agonists, cell-based qHTS assay (AID 1963587); note: nearly all actives have a fitted effect of over 30% in size
Summary of the method: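 HTR2A-CHO cells, plated 18 h at 37 C/5% CO2, dye-loaded 1 h at 37 C; compounds in DMSO added by pin tool (agonist mode). Intracellular calcium flux read as kinetic fluorescence on FDSS over 2 min at 1 s intervals.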

[12] = molecular target: Muscarinic acetylcholine receptor M1 (Homo sapiens) (UniProt P11229); test: Cholinergic receptor muscarinic 1 (CHRM1) small molecule antagonists, cell-based qHTS assay (AID 1963588); note: nearly all actives have a fitted effect of over 40% in size
Chain of Muscarinic acetylcholine receptor M1 (Homo sapiens) (P11229 whole entry, looked up): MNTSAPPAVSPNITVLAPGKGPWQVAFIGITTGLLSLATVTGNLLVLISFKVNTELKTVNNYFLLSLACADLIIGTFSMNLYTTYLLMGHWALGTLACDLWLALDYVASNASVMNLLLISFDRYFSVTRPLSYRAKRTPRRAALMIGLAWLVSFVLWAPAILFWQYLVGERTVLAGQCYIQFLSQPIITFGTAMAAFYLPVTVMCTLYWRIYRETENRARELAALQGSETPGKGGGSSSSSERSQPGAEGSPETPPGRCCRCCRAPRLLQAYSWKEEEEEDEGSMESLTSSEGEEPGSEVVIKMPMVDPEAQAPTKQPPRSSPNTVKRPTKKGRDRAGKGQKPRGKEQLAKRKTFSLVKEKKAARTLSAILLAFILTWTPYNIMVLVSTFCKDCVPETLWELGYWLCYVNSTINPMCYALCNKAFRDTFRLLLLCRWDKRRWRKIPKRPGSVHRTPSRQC
Summary of the method: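 Compounds were tested at 15 concentrations in three independent runs. Dye-loaded CHRM1-CHO cells were exposed 5 min at room temperature before stimulation by acetylcholine added at 50nM. Intracellular calcium was read kinetically on FDSS for 3 min.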

[13] = molecular target: Muscarinic acetylcholine receptor M1 (Homo sapiens) (UniProt P11229); test: Cholinergic receptor muscarinic 1 (CHRM1) small molecule agonists, cell-based qHTS assay (AID 1963589); note: nearly all actives have a fitted effect of over 35% in size
Summary of the method: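 Homogeneous fluorescence calcium flux, agonist mode. Human M1-expressing CHO cells; compound dosed at 15 concentrations, three independent runs; signal sampled every 1 sec.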

[14] = cAMP Responsive Elements (CRE) small molecule agonists, cell-based qHTS assay (AID 1963590)
Summary of the method: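 HEK 293T cells stably bearing CRE-bla were plated at 2,000 cells per well and rested 18 h. Compounds, positive controls or DMSO were added for 3 h at 37 C. LiveBLAzer B/G substrate was then loaded for 2 h at room temperature.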

[15] = cAMP Responsive Elements (CRE) small molecule antagonists, cell-based qHTS assay (AID 1963591; active = well fitted inhibition curve with a large enough effect in the signal ratio in the repeat runs, not every such curve was filed as active; the % refers to the signal ratio)
Summary of the method: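 First, CRE-bla HEK293T cells settled 18 h at 37 C. Next, compound and 0.25 uM final NKH477 were applied for 3 h. Last, LiveBLAzer B/G substrate was loaded for 2 h at room temperature.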

[16] = molecular target: Beta-2 adrenergic receptor (Homo sapiens) (UniProt P07550); test: Adrenergic beta2 receptor (ADRB2) small molecule antagonists, cell-based qHTS assay (AID 1963592); note: series mostly up to about 92 µM; nearly all actives have a fitted effect of over 50% in size
Chain of Beta-2 adrenergic receptor (Homo sapiens) (P07550 whole entry, looked up): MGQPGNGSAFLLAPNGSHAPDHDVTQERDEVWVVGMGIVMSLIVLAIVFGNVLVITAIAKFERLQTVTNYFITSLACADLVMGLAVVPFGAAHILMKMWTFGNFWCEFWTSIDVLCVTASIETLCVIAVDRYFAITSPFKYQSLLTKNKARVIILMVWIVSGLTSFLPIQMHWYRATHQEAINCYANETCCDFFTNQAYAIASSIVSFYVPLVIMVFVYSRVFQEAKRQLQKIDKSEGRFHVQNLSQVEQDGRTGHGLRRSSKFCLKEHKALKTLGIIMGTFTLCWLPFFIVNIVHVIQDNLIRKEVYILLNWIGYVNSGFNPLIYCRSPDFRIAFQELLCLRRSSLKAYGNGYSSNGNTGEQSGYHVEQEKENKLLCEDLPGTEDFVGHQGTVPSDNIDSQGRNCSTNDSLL
Summary of the method: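 Assay format: CHO-ADRB2 cells, 18-20hr seeding at 37C/5% CO2, then compound plus 1nM isoproterenol agonist mix for 0.5hr RT. Homogeneous time-resolved fluorescence cAMP detection after 1hr, expressed as 665/615 nm ratio.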

[17] = molecular target: Beta-2 adrenergic receptor (Homo sapiens) (UniProt P07550); test: Adrenergic beta2 receptor (ADRB2) small molecule agonists, cell-based qHTS assay (AID 1963593);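 note: CHO cells stably overexpressing human ADRB2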
Summary of the method: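 CHO cells stably over-expressing ADRB2 were plated overnight at 37C, then dosed with compounds plus a stimulation mix containing 100uM IBMX and 25uM Ro-20-1724 for 0.5hr at room temperature. cAMP was measured by HTRF competition, 1hr.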

[18] = molecular target: D(2) dopamine receptor (Homo sapiens) (UniProt P14416); test: Dopamine D2 receptor (DRD2) small molecule agonists, cell-based qHTS assay (AID 1963594); note: nearly all actives have a fitted effect of over 35% in size
Chain of D(2) dopamine receptor (Homo sapiens) (P14416 whole entry, looked up): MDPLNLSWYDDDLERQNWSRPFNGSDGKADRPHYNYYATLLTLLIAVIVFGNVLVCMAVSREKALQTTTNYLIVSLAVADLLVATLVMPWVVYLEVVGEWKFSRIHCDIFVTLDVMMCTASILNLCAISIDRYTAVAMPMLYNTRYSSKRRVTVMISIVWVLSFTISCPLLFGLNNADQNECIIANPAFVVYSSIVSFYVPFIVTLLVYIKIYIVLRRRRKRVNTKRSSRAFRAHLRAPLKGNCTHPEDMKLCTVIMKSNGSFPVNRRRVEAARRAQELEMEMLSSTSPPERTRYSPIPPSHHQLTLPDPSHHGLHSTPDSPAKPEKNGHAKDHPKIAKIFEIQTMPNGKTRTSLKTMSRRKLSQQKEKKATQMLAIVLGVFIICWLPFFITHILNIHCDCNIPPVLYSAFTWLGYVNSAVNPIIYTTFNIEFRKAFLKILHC
Summary of the method: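 HEK293 cells stably expressing DRD2 were cultured 24 h at 37 C, then given Ro20-1724 (0.1 mM final) and compounds for 10 min at room temperature. NKH477 (200nM) was then added for 30 min. cAMP was read by HTRF.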

[19] = molecular target: D(2) dopamine receptor (Homo sapiens) (UniProt P14416); test: Dopamine D2 receptor (DRD2) small molecule antagonists, cell-based qHTS assay (AID 1963595; active = well fitted inhibition curve with a large enough effect in the signal ratio in the repeat runs, with a control signal flat; the % refers to the signal ratio)
Summary of the method: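 Stable D2 receptor HEK293 line, 24 h after seeding. Compound preincubated 10 min, then quinpirole (12 nM) with forskolin analogue NKH477 (200 nM), 30 min, room temperature. Detection by time-resolved FRET of cAMP.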

[20] = p53 small molecule agonists, cell-based qHTS assay with rat liver microsomes (AID 1963578)
Summary of the method: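 p53RE-bla cells, 4,000/well, pre-incubated 5 h, then given compounds plus rat liver microsomes (0.5 mg/mL final) and NADPH (0.5 mg/mL final). Incubation 16 h at 37 C; beta-lactamase reporter read by LiveBLAzer fluorescence after 2 h at room temperature.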

Measured: Potency

CCc1cc(C(N)=S)ccn1
not listed: [20]
inactive: all other assays above

O=NO
not listed: [5] | [9] | [12] | [17] | [20]
inactive: all other assays above

Nc1ccc(S(N)(=O)=O)cc1
inactive: [1] | [2] | [3] | [4] | [8] | [16] | [17] | [18] | [19]

CC(O)CN(CCN(CC(C)O)CC(C)O)CC(C)O (stereo not given)
not listed: [6]
inactive: all other assays above

CC(=O)CC(c1ccccc1)c1c(O)c2ccccc2oc1=O (stereo not given)
not listed: [5] | [7] | [9] | [10] | [11] | [12] | [13] | [20]
inactive: all other assays above

O=C(O)CCCCCCCCC(=O)O
not listed: [5] | [9] | [17] | [20]
inactive: all other assays above

O=C(OCc1ccccc1)c1ccccc1O
not listed: [8] | [18]
inactive: all other assays above

Cc1ccc(S(=O)(=O)O)cc1
not listed: [5] | [9] | [20]
inactive: all other assays above
